Hits are enriched below; roughly 4.1% of the tested compounds scored in any of these assays.
PglD inh = PglD (C. jejuni) enzyme inhibition; hit rate 0.098% among 360,000; AID 602405; purified PglD enzyme, DTNB colorimetric CoA detection; inhibition, % at 12.5 µM; in the data active means inhibition above about 16%, passing the limit was not always enough
F508del corr = correctors of CFTR F508del function in bronchial epithelial cells; CFBE cells, YFP halide quenching; stimulated with forskolin plus potentiator P3; % fluorescence drop versus neutral controls; activity (quench increase), % at 7.58 µM; hit rate 0.36% among 350,000;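 active means mean added fluorescence quench of at least 8% versus neutral control, with both replicates also reaching 8%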;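 further: cells transiently co-express mutant CFTR-F508del with the halide-sensitive YFP; corrector assay measuring rescue of mutant channel to the surface after 24 h compound exposure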
Env fusion inh = HIV envelope-mediated fusion inhibition | HeLa-JRFL Env/CEM21 cell fusion, luciferase | inhibition, % at 12.3 µM | hit rate 1.1% among 360,000;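 active means mean replicate inhibition score of at least 50 and every replicate individually at or above 50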;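 further: 0% = plate neutral controls and 100% = maraviroc near 300 nM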
Casp6 inh = blocks human caspase-6 cleavage activity; P55212; purified caspase-6, Z-VEID-R110 cleavage fluorescence; inhibition, % at 12.5 µM; hit rate 0.53% among 350,000; AID 686996;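 active means mean inhibition across replicates at least about 35%, with every replicate also reaching that limit, limit read from the data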;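 further: 0% = median of neutral control wells and 100% = no fluorescence left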
Target sequence (P55212 24-179 limits assumed): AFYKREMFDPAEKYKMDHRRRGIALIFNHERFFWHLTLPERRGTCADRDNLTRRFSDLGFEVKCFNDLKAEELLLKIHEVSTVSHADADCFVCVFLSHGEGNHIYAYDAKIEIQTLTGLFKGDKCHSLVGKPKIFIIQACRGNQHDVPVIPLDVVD
Target sequence (P55212 194-293 limits assumed): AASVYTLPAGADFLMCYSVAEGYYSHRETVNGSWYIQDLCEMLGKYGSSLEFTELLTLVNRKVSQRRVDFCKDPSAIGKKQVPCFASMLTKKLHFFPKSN
NSD2 HMT inh = inhibitors of human histone methyltransferase NSD2; inhibition, % at 12.5 µM; O96028; NSD2 peptide methylation, AlphaScreen, 120 min; hit rate 0.54% among 310,000; in the data active means inhibition above about 50%
ALR H2O2 inh = inhibitors of human sulfhydryl oxidase ALR; inhibition, % (no concentration beside the values); P55789; AID 485317; hit rate 3.8% among 290,000; purified ALR, DTT oxidation, H2O2 HRP-luminol luminescence;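 active means mean replicate inhibition above about 79%, with every replicate also reaching it, limit read from the data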
Target sequence (P55789 whole entry, looked up): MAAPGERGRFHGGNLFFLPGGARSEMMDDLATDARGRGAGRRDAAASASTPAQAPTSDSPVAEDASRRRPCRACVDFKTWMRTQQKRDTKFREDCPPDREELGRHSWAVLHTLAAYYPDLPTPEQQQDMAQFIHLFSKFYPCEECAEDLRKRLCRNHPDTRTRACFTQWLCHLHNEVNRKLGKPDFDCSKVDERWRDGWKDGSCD
* = called active by the depositor; · = no result shown; [ ] = remark or other dose.

SMILES	PglD inh	F508del corr	Env fusion inh	Casp6 inh	NSD2 HMT inh	ALR H2O2 inh
O=C(C[C@H]1C=C[C@H](NC(=O)c2ccccc2)[C@@H](CO)O1)NCc1ccc(Oc2ccccc2)cc1	12	-3	31[16.7 µM]	-4	·	·
CC(C)Cn1c(-c2cccc(S(=O)(=O)N3CCOCC3)c2)n[nH]c1=S	2	3	·	-1	-2	86*
O=C(C[C@H]1C=C[C@H](NS(=O)(=O)c2ccc(F)cc2)[C@H](CO)O1)NCc1ccc(Cl)c(Cl)c1	3	2	-9[16.7 µM]	2	·	·
c1cc2c(cc1C1=NNC(=NC3CC3)SC1)OCCO2	·	-3	65*	19	0	24
Cc1ccccc1S(=O)(=O)NCC[C@H]1CC[C@H](NC(=O)C2CCOCC2)[C@H](CO)O1	1	2	11[16.7 µM]	2	·	·
COCCSc1ccccc1C(=O)N1CCc2ccccc2C1	5	1	-11	0	-1	3
COC(=O)CSc1nc(C(C)C)nc2ccccc12	-10	·	12	·	-7	-11
CNC(=O)NC(=O)COC(=O)c1cccc(S(=O)(=O)N2CC3(C)CC2CC(C)(C)C3)c1 (configuration not stated)	·	-2	5	4	-1	1
O=C(O)c1ccc(N/N=C/C=C/c2ccccc2)cc1	-2	-11	-48	6	-5	92*
COc1ccc(N2C(=O)CSC23C(=O)N2CCCc4cccc3c42)cc1 (configuration not stated)	3	·	-103	·	-2	10
CC[C@@H](C)[C@H](NC(=O)Cc1c(C)c2cc3c(C)coc3c(C)c2oc1=O)C(=O)O	0	-2	-7	9	-2	98*
C/C=C/c1ccc2c(c1)O[C@@H](CN(C)C(=O)NC(C)C)[C@@H](C)CN([C@H](C)CO)S2(=O)=O	1	0	-4[16.7 µM]	-2	·	·
c1cncc(CNc2ccc3c(c2)OCO3)c1	·	·	·	·	10	80*
CSCCCNC(=S)Nc1ccc(N2CCOCC2)cc1N1CCOCC1	3	-4	7	5	2	96*
C[C@@H]1CCCCO[C@@H](CN(C)CC2CCCCC2)[C@H](C)CN([C@@H](C)CO)C(=O)c2cc(NC(=O)NC3CCCCC3)ccc2O1	-3	2	34[16.7 µM]	·	·	·
CC(C)C#Cc1ccc2c(c1)O[C@H](CN(C)C(=O)C1CCC1)[C@@H](C)CN([C@H](C)CO)S2(=O)=O	·	-1	9[16.7 µM]	·	·	·
Cc1noc(NS(=O)(=O)c2ccc(NC(=O)c3ccoc3C)cc2)c1C	-1	·	-7	·	-2	12
CCOc1ccc2nc(SC3CC(=O)N(c4ccccc4)C3=O)sc2c1 (configuration not stated)	0	·	·	·	0	6
O=C(Nc1nc2ccc(S(=O)(=O)N3CCCCC3)cc2s1)c1ccncc1	5	·	7	·	1	98*
O=C(C[C@H]1C=C[C@@H](NC(=O)Cc2cccnc2)[C@@H](CO)O1)Nc1ccccc1	-5	-1	11[16.7 µM]	3	·	·
CCN(CCCNC(=O)c1[nH]c(C)c(C(C)=O)c1C)c1ccccc1	1	·	·	·	-1	89*
O=C1c2cccnc2C(Nc2ccc(S(=O)(=O)N3CCCCC3)cc2)N1Cc1ccccc1 (configuration not stated)	·	·	84*	·	·	-2
N=C1/C(=C\c2coc3ccc(O)cc3c2=O)C(=O)N=C2SC=CN12	·	2	12	42*	35	69
C[C@H](CO)N1C[C@H](C)[C@@H](CN(C)Cc2ccccc2)Oc2c(NC(=O)c3cnccn3)cccc2C1=O	9	1	-5[16.7 µM]	-1	·	·
COc1ccccc1NC(=O)CSC1=NCCN1	-7	·	-21	·	15	98*
SMILES	PglD inh	F508del corr	Env fusion inh	Casp6 inh	NSD2 HMT inh	ALR H2O2 inh
COc1ccccc1C(=O)Nc1nc(-c2ccc(S(=O)(=O)N3CCOCC3)cc2)cs1	-3	·	96*	·	·	-5
C/C(=N\Nc1ccccn1)c1ccc(N2CCOCC2)cc1	·	0	-32	3	7	98*
COc1cccc(CNn2cnnc2)c1O	·	-2	-3	5	-6	85*
CC(C)(C)c1nc(SCC(=O)Nc2ccc(N3CCOCC3)cc2)c2ccccc2n1	-2	·	-7	·	4	98*
COc1ccc2c3c(n(C)c2c1)[C@@H](CO)N(C(=O)NC1CCCC1)CC31CCN(C)CC1	·	-2	·	-5	·	·
Cc1cc(-c2n[nH]c(=S)n2/N=C/c2cccc([N+](=O)[O-])c2)n[nH]1	·	·	·	·	-2	97*
CC1(C)CC(=O)C2=C(C1)NC(=O)CC2	·	-1	-4	38*	0	·
Cc1cnc2ncc3sccc3c2c1	·	·	21	1	4	-3
O=c1[nH]c(/C=C\c2cccc(F)c2)nc(O)c1[N+](=O)[O-]	0	-1	15	7	1	91*
Cc1ccc(CSCC(=O)Nc2ccc(N3CCOCC3)cc2N2CCOCC2)cc1	0	0	-2	1	·	98*
Cc1ccccc1N/N=C/c1ccc(C#N)cc1	·	-2	-42	-4	3	-1
C[C@@H]1CCCCO[C@@H](CN(C)CC2CCCCC2)[C@H](C)CN([C@H](C)CO)C(=O)c2cc(NS(=O)(=O)c3ccccc3)ccc2O1	0	1	-13[16.7 µM]	1	·	·
Cc1ccc([N+](=O)[O-])cc1NC(=O)C(Sc1ccccc1)c1ccccc1 (configuration not stated)	·	·	67*	·	17	-22
Cc1ccc(C(=O)NC(=O)CSc2nncn2C)cc1	-2	3	10	1	1	1
C[C@H](CO)N1C[C@H](C)[C@@H](CN(C)C(=O)Nc2ccc(F)cc2)Oc2ccc(NC(=O)C3CC3)cc2C1=O	-10	-1	4[16.7 µM]	-1	·	·
CCCNC(=O)[C@H]1[C@H](CO)[C@H]2Cn3c(ccc(/C=C/c4ccccc4)c3=O)[C@@H]1N2C(=O)c1ccccc1	1	0	·	2	·	·
Cc1csc(NC(=O)CSc2nc3[nH]c(=O)cc(O)c3s2)n1	0	6	·	-1	-9	·
O=[N+]([O-])c1cc(S(=O)(=O)O)cc([N+](=O)[O-])c1NN(c1ccccc1)c1ccccc1	1	2	-10	16	8	99*
CCCN(C)C[C@H]1Oc2ncc(-c3cccc(C#N)c3)cc2C(=O)N([C@H](C)CO)C[C@@H]1C	1	0	0[16.7 µM]	-1	·	·

Bioassay records: PubChem, Broad Institute
